# Measurements from article PMC7862700, “An all-to-all approach to the identification of sequence-specific readers for epigenetic DNA modifications on cytosine”.
# Tests used:
# Assay in all cases: DAPPL (digital affinity profiling via proximity ligation, sequencing); 10 mM Tris-HCl pH 7.5, 50 mM NaCl, 1 mM DTT, 4% glycerol, room temperature, 30 min; GST-TFs on glutathione beads, 16-mer random dsDNA library, 0.1% formaldehyde crosslink after washing; high values mean tight binding
# ETV5 = ETV5 (Homo sapiens, UniProt P41161 1-510); conditions: protein: recombinant; tags: N-terminal GST; dsDNA, one strand shown
# Sequence of ETV5 (P41161 whole entry, the tested form may be a part): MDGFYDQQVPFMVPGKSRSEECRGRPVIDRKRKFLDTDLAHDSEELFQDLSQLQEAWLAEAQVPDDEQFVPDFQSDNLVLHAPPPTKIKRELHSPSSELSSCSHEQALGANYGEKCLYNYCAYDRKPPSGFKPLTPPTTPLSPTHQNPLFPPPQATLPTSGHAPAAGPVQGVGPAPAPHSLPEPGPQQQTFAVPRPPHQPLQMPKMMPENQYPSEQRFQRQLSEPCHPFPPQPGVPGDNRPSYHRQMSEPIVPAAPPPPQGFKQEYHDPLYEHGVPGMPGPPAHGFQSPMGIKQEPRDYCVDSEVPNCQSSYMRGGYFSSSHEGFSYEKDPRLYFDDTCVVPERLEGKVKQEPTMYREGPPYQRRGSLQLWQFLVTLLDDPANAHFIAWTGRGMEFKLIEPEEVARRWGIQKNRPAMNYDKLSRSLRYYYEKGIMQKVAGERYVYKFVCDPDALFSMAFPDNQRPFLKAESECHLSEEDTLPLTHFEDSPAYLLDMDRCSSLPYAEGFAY
# In short: (§1)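 In yeast, human transcription factors were expressed with a GST fusion, then pulled down on glutathione beads and given DNA barcodes. Pooled with a tag-only sample, they were exposed to 200 nmole of a 16-mer random double-stranded DNA library (Tris/NaCl/DTT/glycerol buffer, room temperature, 30 min), washed, crosslinked with 0.1% formaldehyde, proximity-ligated using BsaI/T4 ligase for 1 h at 37 °C, PCR-amplified and read on an Illumina NextSeq500. Each hexamer's frequency of reads for a factor, divided by the matching frequency for the tag-only sample, gives the binding signal.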
# HSF1 = HSF1 (Homo sapiens, UniProt Q00613 1-529); conditions: protein: recombinant; tags: N-terminal GST; chain copies: 3; dsDNA, one strand shown
# Sequence of HSF1 (Q00613 whole entry): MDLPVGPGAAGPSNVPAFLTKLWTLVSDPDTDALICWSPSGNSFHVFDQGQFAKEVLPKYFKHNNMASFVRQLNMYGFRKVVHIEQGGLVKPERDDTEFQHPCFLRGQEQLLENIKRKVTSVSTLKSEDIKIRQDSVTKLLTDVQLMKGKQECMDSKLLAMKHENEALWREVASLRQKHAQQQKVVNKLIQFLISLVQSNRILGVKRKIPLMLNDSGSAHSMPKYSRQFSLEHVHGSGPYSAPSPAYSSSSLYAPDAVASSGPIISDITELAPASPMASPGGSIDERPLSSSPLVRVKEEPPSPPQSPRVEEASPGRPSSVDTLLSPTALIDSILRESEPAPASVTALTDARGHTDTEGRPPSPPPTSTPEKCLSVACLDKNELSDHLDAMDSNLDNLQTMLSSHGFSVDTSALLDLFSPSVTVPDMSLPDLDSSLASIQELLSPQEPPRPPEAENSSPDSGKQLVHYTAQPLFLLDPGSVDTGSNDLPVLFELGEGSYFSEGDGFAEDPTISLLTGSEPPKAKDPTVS
# In short: as §1
# SPIC = target: T1, SPIC (Homo sapiens, UniProt Q8N5J4 1-248); conditions: protein: recombinant; tags: N-terminal GST; dsDNA, one strand shown
# T1 sequence: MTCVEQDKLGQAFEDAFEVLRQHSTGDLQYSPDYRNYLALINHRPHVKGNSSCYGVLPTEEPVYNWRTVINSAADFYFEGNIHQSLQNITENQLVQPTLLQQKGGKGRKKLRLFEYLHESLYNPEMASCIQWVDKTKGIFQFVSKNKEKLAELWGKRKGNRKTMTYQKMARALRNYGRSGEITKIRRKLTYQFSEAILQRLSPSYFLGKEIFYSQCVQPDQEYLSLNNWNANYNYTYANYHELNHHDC
# In short: as §1
# ELF4 = ELF4 (Homo sapiens, UniProt Q99607 1-663); conditions: protein: recombinant; tags: N-terminal GST; dsDNA, one strand shown
# Sequence of ELF4 (Q99607 whole entry): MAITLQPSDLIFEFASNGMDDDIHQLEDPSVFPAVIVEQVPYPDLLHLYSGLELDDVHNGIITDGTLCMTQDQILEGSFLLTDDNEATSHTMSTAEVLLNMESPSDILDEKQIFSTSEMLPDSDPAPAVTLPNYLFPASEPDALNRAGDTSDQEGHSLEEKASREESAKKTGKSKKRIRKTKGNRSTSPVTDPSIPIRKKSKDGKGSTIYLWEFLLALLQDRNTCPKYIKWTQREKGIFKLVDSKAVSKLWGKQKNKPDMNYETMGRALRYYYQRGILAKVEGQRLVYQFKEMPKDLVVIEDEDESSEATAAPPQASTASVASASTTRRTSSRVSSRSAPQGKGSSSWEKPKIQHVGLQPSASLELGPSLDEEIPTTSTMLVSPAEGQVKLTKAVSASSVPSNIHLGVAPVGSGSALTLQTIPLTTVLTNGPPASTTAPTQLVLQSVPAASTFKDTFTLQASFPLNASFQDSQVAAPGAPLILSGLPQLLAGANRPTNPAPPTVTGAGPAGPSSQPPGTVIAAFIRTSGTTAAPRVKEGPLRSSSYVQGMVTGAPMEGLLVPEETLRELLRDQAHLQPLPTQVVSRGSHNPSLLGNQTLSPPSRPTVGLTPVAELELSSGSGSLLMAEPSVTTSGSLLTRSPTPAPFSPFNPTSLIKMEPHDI
# In short: as §1
# ETV2 = target: T2, ETV2 (Homo sapiens, UniProt O00321 1-342); conditions: protein: recombinant; tags: N-terminal GST; dsDNA, one strand shown
# T2 sequence: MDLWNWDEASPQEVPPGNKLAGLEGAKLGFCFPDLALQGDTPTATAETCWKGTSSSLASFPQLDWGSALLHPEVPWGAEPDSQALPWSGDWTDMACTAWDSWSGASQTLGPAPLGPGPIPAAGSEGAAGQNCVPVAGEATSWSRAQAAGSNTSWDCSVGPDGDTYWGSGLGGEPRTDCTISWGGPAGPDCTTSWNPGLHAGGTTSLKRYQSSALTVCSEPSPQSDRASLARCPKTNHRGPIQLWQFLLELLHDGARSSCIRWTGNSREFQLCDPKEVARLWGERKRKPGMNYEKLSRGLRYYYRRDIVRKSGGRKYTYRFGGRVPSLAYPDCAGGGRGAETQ
# In short: as §1
# ELF3 = target: T3, ELF3 (Homo sapiens, UniProt P78545 1-371); conditions: protein: recombinant; tags: N-terminal GST; dsDNA, one strand shown
# T3 sequence: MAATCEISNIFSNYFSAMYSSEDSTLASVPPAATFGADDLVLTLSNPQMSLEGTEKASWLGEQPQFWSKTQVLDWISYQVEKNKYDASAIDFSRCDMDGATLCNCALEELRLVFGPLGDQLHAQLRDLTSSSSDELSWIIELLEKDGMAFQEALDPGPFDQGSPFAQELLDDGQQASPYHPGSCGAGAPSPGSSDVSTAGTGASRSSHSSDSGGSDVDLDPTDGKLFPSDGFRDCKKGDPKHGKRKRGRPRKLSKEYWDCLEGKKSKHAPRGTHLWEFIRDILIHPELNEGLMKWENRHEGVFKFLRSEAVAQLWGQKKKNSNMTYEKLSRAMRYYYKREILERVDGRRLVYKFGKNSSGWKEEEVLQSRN
# In short: as §1
# ETV1 = ETV1 (Homo sapiens, UniProt P50549 1-477); conditions: protein: recombinant; tags: N-terminal GST; dsDNA, one strand shown
# Sequence of ETV1 (P50549 whole entry): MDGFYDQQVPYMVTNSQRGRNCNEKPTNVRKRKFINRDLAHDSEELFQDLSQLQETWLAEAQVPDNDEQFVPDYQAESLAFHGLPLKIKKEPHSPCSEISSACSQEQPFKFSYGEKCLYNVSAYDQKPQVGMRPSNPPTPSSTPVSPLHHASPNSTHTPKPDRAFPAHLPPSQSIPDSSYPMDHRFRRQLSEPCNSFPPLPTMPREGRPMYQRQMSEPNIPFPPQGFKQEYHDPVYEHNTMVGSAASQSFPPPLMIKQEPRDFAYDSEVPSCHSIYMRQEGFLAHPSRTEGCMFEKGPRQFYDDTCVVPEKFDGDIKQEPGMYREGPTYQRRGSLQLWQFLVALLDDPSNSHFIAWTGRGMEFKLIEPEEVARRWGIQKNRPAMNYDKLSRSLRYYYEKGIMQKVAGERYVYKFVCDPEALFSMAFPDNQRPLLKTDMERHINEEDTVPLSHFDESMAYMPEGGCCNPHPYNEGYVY
# In short: as §1
# ERF = target: T4, ERF (Homo sapiens, UniProt P50548 1-548); conditions: protein: recombinant; tags: N-terminal GST; dsDNA, one strand shown
# T4 sequence: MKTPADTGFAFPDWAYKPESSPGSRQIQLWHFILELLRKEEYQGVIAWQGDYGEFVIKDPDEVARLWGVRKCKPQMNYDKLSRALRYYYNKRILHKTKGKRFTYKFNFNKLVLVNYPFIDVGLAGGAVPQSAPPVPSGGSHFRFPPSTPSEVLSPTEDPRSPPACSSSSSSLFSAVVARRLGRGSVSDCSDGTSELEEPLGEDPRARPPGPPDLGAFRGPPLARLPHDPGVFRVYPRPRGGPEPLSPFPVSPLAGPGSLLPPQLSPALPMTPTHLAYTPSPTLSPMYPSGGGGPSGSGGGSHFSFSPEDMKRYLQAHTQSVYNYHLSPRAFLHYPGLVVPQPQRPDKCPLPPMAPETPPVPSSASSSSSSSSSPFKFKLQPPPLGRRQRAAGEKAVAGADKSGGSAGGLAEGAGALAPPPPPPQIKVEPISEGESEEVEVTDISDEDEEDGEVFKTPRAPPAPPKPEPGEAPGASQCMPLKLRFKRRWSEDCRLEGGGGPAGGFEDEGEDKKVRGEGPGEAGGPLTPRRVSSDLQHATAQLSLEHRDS
# In short: as §1
# SPDEF = target: T5, SPDEF (Homo sapiens, UniProt O95238 1-335); conditions: protein: recombinant; tags: N-terminal GST; dsDNA, one strand shown
# T5 sequence: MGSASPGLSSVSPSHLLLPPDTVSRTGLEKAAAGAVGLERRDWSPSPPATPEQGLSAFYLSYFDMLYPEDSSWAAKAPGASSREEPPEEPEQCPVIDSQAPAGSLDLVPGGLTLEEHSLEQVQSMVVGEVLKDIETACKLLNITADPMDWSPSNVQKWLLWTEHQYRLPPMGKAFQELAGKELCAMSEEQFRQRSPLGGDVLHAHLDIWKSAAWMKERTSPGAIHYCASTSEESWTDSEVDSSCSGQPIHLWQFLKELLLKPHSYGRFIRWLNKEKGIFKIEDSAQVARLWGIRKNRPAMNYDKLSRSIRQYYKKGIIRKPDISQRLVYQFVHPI
# In short: as §1
# ETV7 = target: T6, ETV7 (Homo sapiens, UniProt Q9Y603 1-341); conditions: protein: recombinant; tags: N-terminal GST; dsDNA, one strand shown
# T6 sequence: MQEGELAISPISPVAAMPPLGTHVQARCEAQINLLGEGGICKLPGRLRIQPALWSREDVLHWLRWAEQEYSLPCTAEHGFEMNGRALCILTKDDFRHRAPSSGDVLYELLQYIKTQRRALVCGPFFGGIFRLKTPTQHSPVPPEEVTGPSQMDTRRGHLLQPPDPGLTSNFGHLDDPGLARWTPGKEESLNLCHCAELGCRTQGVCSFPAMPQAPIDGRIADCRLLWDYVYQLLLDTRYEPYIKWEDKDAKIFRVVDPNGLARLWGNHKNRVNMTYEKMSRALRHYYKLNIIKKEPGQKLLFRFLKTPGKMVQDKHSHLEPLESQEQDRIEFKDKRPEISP
# In short: as §1
# ELF5 = target: T7, ELF5 (Homo sapiens, UniProt Q9UKW6-2 1-255); conditions: protein: recombinant; tags: N-terminal GST; dsDNA, one strand shown
# T7 sequence: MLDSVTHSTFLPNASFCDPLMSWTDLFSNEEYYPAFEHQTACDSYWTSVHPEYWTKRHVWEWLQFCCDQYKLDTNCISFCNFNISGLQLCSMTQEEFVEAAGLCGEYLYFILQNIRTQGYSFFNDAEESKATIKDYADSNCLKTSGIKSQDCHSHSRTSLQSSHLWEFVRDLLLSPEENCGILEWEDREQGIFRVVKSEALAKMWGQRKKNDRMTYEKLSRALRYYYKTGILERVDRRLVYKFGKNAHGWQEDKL
# In short: as §1
# ETV3 = target: T8, ETV3 (Homo sapiens, UniProt P41162-2 1-143); conditions: protein: recombinant; tags: N-terminal GST; dsDNA, one strand shown
# T8 sequence: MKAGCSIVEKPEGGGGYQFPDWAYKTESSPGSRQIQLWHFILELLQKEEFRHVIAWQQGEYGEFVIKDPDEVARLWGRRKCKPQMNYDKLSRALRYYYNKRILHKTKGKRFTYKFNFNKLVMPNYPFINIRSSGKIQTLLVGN
# In short: as §1
# ETV6 = ETV6 (Homo sapiens, UniProt P41212 1-452); conditions: protein: recombinant; tags: N-terminal GST; dsDNA, one strand shown
# Sequence of ETV6 (P41212 whole entry): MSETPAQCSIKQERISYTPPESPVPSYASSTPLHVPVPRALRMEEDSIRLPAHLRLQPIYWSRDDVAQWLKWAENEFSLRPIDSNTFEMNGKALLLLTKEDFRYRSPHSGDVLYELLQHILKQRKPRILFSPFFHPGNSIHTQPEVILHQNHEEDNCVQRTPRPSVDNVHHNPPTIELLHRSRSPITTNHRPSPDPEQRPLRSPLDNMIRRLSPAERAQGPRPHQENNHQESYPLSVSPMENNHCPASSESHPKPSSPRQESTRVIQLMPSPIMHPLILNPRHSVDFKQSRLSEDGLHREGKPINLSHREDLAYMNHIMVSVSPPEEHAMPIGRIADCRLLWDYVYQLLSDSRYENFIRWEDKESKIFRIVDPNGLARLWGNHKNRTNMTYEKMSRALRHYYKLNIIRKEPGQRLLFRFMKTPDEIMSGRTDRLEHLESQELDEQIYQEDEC
# In short: as §1
# FEV = target: T9, FEV (Homo sapiens, UniProt Q99581 1-238); conditions: protein: recombinant; tags: N-terminal GST; dsDNA, one strand shown
# T9 sequence: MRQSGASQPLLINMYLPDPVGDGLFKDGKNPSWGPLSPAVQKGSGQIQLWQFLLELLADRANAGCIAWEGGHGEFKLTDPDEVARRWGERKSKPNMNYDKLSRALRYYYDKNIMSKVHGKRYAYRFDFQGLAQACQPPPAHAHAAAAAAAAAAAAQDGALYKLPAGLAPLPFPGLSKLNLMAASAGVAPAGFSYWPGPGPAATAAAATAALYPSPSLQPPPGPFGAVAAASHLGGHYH
# In short: as §1
# ELK4 = target: T10, ELK4 (Homo sapiens, UniProt P28324-2 1-405); conditions: protein: recombinant; tags: N-terminal GST; dsDNA, one strand shown
# T10 sequence: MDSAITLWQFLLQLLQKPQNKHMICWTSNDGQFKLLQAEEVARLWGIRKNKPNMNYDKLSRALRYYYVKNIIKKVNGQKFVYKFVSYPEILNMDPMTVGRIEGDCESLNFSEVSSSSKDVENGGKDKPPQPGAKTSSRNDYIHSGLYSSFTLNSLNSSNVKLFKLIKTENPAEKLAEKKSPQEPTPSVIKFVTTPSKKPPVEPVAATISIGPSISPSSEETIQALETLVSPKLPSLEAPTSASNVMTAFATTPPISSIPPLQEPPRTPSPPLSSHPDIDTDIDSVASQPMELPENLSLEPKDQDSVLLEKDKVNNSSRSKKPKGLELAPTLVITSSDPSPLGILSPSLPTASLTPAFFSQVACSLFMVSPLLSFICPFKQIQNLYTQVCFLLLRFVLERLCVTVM
# In short: as §1
# CRX = CRX (Homo sapiens, UniProt O43186 1-299); conditions: protein: recombinant; tags: N-terminal GST; dsDNA, one strand shown
# Sequence of CRX (O43186 whole entry): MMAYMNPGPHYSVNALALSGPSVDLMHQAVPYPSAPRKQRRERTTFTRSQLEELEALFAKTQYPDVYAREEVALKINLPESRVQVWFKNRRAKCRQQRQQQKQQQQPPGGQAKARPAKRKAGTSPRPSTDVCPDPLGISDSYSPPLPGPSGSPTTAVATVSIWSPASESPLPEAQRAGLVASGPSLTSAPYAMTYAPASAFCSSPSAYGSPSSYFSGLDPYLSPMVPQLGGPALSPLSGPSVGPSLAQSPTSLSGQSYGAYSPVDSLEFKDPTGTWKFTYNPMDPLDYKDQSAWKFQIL
# In short: as §1
# ETV3L = target: T11, ETV3L (Homo sapiens, UniProt Q6ZN32 1-361); conditions: protein: recombinant; tags: N-terminal GST; dsDNA, one strand shown
# T11 sequence: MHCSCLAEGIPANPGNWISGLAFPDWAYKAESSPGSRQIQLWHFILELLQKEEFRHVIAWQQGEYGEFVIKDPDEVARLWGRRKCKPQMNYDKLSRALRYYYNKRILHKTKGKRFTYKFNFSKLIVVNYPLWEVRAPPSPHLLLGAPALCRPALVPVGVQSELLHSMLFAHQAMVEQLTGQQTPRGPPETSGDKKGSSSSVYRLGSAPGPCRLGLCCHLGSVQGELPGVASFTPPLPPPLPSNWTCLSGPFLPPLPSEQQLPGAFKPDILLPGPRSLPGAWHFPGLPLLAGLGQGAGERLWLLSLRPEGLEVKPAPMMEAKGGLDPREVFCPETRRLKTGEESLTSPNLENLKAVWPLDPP
# In short: as §1
# ETS2 = target: T12, ETS2 (Homo sapiens, UniProt P15036 1-469); conditions: protein: recombinant; tags: N-terminal GST; dsDNA, one strand shown
# T12 sequence: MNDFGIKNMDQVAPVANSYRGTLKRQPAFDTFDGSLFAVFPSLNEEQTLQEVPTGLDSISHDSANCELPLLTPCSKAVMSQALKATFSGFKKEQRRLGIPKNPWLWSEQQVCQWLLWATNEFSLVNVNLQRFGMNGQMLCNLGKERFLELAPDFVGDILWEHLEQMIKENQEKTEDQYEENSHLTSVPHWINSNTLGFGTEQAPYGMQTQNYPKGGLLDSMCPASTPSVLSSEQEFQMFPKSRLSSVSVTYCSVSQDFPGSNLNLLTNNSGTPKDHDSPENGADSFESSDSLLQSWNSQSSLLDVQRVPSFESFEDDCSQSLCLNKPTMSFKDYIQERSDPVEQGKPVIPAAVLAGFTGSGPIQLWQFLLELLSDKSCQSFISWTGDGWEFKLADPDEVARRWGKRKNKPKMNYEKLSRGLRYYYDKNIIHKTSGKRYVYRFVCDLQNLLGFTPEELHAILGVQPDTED
# In short: as §1
Sequence,binding signal (ETV5),binding signal (HSF1),binding signal (SPIC),binding signal (ELF4),binding signal (ETV2),binding signal (ELF3),binding signal (ETV1),binding signal (ERF),binding signal (SPDEF),binding signal (ETV7),binding signal (ELF5),binding signal (ETV3),binding signal (ETV6),binding signal (FEV),binding signal (ELK4),binding signal (CRX),binding signal (ETV3L),binding signal (ETS2)
AACGTA,"1.04 fold enrichment (6-mer frequency, TF over GST control)","1.03 fold enrichment (6-mer frequency, TF over GST control)","1.02 fold enrichment (6-mer frequency, TF over GST control)","1.03 fold enrichment (6-mer frequency, TF over GST control)","1.01 fold enrichment (6-mer frequency, TF over GST control)","1.01 fold enrichment (6-mer frequency, TF over GST control)","1.06 fold enrichment (6-mer frequency, TF over GST control)","1.05 fold enrichment (6-mer frequency, TF over GST control)","1.01 fold enrichment (6-mer frequency, TF over GST control)","1.05 fold enrichment (6-mer frequency, TF over GST control)","1 fold enrichment (6-mer frequency, TF over GST control)","1.04 fold enrichment (6-mer frequency, TF over GST control)","1.03 fold enrichment (6-mer frequency, TF over GST control)",–,–,–,–,–
TCAAAT,"1.09 fold enrichment (6-mer frequency, TF over GST control)","1.15 fold enrichment (6-mer frequency, TF over GST control)","1.12 fold enrichment (6-mer frequency, TF over GST control)",–,"1.1 fold enrichment (6-mer frequency, TF over GST control)","1.15 fold enrichment (6-mer frequency, TF over GST control)","1.13 fold enrichment (6-mer frequency, TF over GST control)","1.01 fold enrichment (6-mer frequency, TF over GST control)","1.11 fold enrichment (6-mer frequency, TF over GST control)","1.14 fold enrichment (6-mer frequency, TF over GST control)","1.07 fold enrichment (6-mer frequency, TF over GST control)","1.07 fold enrichment (6-mer frequency, TF over GST control)","1.07 fold enrichment (6-mer frequency, TF over GST control)","1.1 fold enrichment (6-mer frequency, TF over GST control)","1.04 fold enrichment (6-mer frequency, TF over GST control)","1.32 fold enrichment (6-mer frequency, TF over GST control)","1.13 fold enrichment (6-mer frequency, TF over GST control)","1.09 fold enrichment (6-mer frequency, TF over GST control)"
